High-throughput results from PubChem BioAssay.
SRC1 inh = human NCOA1 inhibition; Q15788; HEK293 GAL4-SRC1 luciferase reporter, luminescence; inhibition, % at 3.6 µM; 360,000 compounds, 0.12% hits;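 active means inhibition above the campaign mean plus 3 SD, with each screening campaign given its own cutoff, cut at about 60% in these data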;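 further: 0% = DMSO treated cells and 100% = gossypol at 36 µM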
Target sequence (Q15788 whole entry, looked up, the tested form may be a part): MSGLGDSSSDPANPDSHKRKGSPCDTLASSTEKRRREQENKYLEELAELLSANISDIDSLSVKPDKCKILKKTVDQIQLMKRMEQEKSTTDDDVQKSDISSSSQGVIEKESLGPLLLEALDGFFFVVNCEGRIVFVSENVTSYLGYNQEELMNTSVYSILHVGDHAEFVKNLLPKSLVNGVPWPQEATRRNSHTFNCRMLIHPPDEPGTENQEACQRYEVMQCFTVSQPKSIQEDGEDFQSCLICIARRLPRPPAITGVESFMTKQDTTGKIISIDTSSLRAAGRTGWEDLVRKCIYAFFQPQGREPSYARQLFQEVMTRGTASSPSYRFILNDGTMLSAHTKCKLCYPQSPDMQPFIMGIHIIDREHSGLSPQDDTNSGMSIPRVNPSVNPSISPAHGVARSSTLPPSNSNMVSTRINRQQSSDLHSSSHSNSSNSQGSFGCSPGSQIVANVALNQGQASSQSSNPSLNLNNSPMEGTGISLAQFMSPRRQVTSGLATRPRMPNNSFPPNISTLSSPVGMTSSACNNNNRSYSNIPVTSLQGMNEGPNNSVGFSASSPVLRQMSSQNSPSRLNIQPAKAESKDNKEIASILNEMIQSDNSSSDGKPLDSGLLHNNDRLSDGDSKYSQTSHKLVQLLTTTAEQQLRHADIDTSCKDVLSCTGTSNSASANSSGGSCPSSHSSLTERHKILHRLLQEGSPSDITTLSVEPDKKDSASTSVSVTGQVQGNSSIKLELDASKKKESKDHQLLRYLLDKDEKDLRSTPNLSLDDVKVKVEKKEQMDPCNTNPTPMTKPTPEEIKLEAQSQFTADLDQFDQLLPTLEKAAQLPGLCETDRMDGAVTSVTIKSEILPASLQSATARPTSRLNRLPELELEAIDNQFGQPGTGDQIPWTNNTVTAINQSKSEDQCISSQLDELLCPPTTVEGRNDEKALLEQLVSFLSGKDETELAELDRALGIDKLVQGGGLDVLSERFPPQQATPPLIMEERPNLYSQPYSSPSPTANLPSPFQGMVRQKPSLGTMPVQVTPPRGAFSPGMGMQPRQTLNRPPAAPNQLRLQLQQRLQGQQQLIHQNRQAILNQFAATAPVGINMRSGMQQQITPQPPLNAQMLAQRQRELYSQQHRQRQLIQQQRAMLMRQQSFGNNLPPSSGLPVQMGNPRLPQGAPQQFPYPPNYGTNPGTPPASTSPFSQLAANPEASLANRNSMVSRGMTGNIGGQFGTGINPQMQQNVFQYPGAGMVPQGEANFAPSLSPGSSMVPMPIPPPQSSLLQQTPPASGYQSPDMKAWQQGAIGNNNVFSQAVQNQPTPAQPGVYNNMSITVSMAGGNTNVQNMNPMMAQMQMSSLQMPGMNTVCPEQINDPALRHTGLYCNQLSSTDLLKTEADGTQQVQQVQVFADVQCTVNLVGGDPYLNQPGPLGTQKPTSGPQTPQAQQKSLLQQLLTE
NCOA2 inhibitor = inhibits human steroid receptor coactivator 2. Q15596. HEK293 GAL4-SRC2 luciferase reporter, luminescence. inhibition, % at 9 µM. 370,000 compounds, 0.17% hits;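 active means inhibition above the mean inhibition of all tested compounds plus 3 SD, set per campaign, cut at about 52% in these data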;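 further: 0% = DMSO treated cells and 100% = cells given Gossypol at 36 µM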
SRC3 inh = inhibitors of human steroid receptor coactivator 3 (SRC3); HEK293 GAL4-SRC3 luciferase reporter, luminescence; inhibition, % at 3.6 µM; AID 588352; 360,000 compounds, 0.17% hits;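 active means inhibition above a per-campaign cutoff, the mean of all compounds plus 3 SD, cut at about 60% in these data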;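 further: 0% = DMSO-treated cells and 100% = gossypol-treated cells at 36 µM; higher means less SRC3-driven luciferase light from the GAL4 reporter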
NR5A2 inv ag = NR5A2 inverse agonism in reporter assay; O00482; HEK293T StAR-luciferase reporter, LRH-1 transfected, 24 h; inhibition, % at 3.6 µM; 360,000 compounds, 0.13% hits; AID 602396;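 active means inhibition above the mean inhibition of all tested compounds plus 3 SD, cut at about 73% in these data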;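 further: 0% = DMSO wells and 100% = reporter-only cells lacking LRH-1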
Gli-Sufu block = blocks Gli-Sufu signaling in a luciferase reporter | inhibition, % at 5 µM | Sufu-KO-LIGHT fibroblasts, Gli luciferase reporter luminescence | 340,000 compounds, 0.74% hits;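 active means inhibition above about 55%, limit read from the data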;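 further: 0% = DMSO-treated cells and 100% = wells with medium but no cells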
NR2F2 inh = blocks human COUP-TFII nuclear receptor; 370,000 compounds, 0.7% hits; HEK293T NGFI-A luciferase reporter, luminescence; AID 686940; inhibition, % at 8.6 µM; P24468;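 active means inhibition above a per-plate cutoff, mean inhibition of test wells between control levels plus 3 SD, cut at about 38% in these data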;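 further: cells cotransfected with COUP-TFII expression vector driving the NGFI-A reporter; 0% = median of COUP-TF2 test wells and 100% = reporter-only cells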
Gli antag conf = confirmation of Gli-SUFU pathway antagonists. AID 602428. shares compounds with Gli-Sufu block. Sufu-KO-LIGHT cells, Gli luciferase reporter, luminescence. inhibition, % at 5 µM. 2,500 compounds, 40% hits;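 active means mean inhibition at 5 µM reaching about 45%, limit read from the data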;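 further: plate controls were DMSO-treated cells for no effect and wells lacking cells for full effect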
SufuKO cytotox = cytotoxicity counter-screen for Gli-SUFU antagonists; Sufu-KO-LIGHT cells cytotoxicity, ATP luminescence; 2,500 compounds, 32% hits; cytotoxicity, % at 5 µM; shares compounds with Gli-Sufu block;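 active means mean cytotoxicity at 5 µM above about 25%, limit read from the data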;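 further: cells exposed to compound overnight for roughly 16 to 18 hours; plate controls were DMSO wells with cells for no effect and medium without cells for full effect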
Wnt3a cs = inhibits Wnt3a reporter, counter-screen for Gli-SUFU antagonists; shares compounds with Gli-Sufu block; AID 651995; inhibition, % at 6.25 µM; Wnt-LIGHT cells, Wnt3a-driven luciferase reporter, luminescence; 2,500 compounds, 20% hits;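 active means mean inhibition above about 25%, limit read from the data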
Gal4-VP16 ctr = VP16 inhibition counter-screen for COUP-TFII | HEK293 Gal4-VP16 luciferase reporter, luminescence | 2,500 compounds, 25% hits | inhibition, % at 8.5 µM | shares compounds with NR2F2 inh | AID 687007; in the data active means inhibition above about 13%
COUP-TFII conf = COUP-TFII (NR2F2) inhibition, confirmation assay; shares compounds with NR2F2 inh; HEK293 NGFI-A luciferase reporter, luminescence; 2,500 compounds, 45% hits; inhibition, % at 8.5 µM;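 active means mean inhibition over three repeats above a set limit taken from the earlier primary screen, cut at about 38% in these data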;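 further: 100% = cells given the luciferase reporter alone without the COUP-TF2 vector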
An asterisk follows results filed as active; · = no result shown. Rows were chosen to be rich in hits. Some 1.3% of all compounds tested hit in one or more screens of this group.

SMILES	SRC1 inh	NCOA2 inhibitor	SRC3 inh	NR5A2 inv ag	Gli-Sufu block	NR2F2 inh	Gli antag conf	SufuKO cytotox	Wnt3a cs	Gal4-VP16 ctr	COUP-TFII conf
COc1ccc(Cn2c(-c3ccc(C)cc3)c[n+]3ccccc23)cc1	61*	6	50	73*	85*	52*	86*	29*	36*	8	40*
CCCCCC(=O)NC1CCCCN(Cc2cccc(Cl)c2)C1=O (stereo not drawn)	·	-10	·	·	·	-12	·	·	·	·	·
O=C(NC(Nc1nc2ccc([N+](=O)[O-])cc2s1)(C(F)(F)F)C(F)(F)F)c1cccnc1	69*	-29	78*	91*	84*	77*	87*	35*	81*	7	70*
COc1ccc(/C=C/c2c([N+](=O)[O-])c(=O)n(C)c(=O)n2C)c(OC)c1	3	-38	11	14	11	-18	·	·	·	·	·
Cc1cc(C)cc(C(=O)OCCCN(C)C2CN(Cc3cn(Cc4ccccc4C(F)(F)F)nn3)S(=O)(=O)C2)c1 (stereo not drawn)	·	10	·	·	·	10	·	·	·	·	·
COc1ccc(N2CCN(c3ncnc4c3[nH]c3ccccc34)CC2)cc1	30	21	32	38	71*	52*	80*	24	21	6	61*
c1ccc(N2CCN(c3c4c(nc5ncnn35)CCC4)CC2)cc1	-1	-6	4	-9	13	3	·	·	·	·	·
COc1ccc(Cc2nnc(N/N=C/c3ccc(Br)cc3)[nH]c2=O)cc1OC	1	14	17	-2	-1	-14	·	·	·	·	·
CCN1/C(=C/C=C/c2oc3ccc(-c4ccccc4)cc3[n+]2CC)Oc2ccc(-c3ccccc3)cc21	59	29	48	67	88*	84*	90*	35*	39*	40*	94*
Cc1ccc(C(=O)ONc2ccc(N=NC(=O)c3ccccc3O)cc2)cc1	2	-10	-9	15	-16	7	·	·	·	·	·
COCCCN1C(=O)[C@H](CC(=O)N2CCOCC2)[C@]2(C(=O)OC)CCCCC=C12	·	-2	·	·	·	4	·	·	·	·	·
Cc1ccc(OCC(=O)OCC(=O)Nc2sccc2C(N)=O)cc1C	-9	10	-8	3	3	-14	·	·	·	·	·
CC1CCC(C(C)C)C(OC(=O)Cn2c(-c3ccccc3)[n+](C)c3ccccc32)C1 (stereo not drawn)	58	39	79*	75*	87*	57*	89*	38*	38*	14*	38*
N=c1c2c(n(Cc3ccc(Cl)c(Cl)c3)c3c1CCC3)CCCC2	63*	-46	68*	96*	83*	64*	89*	19	36*	16*	47*
S=C(NCc1ccc(Cl)cc1)Nc1ccncc1	5	21	12	49	63*	58*	49*	14	36*	17*	44*
S=C(Nc1ccccc1)Nc1ccc(OCc2ccc(Cl)cc2Cl)cc1	55	82*	60	50	58*	76*	68*	29*	103*	70*	71*
CC(=O)CC[C@@H]1CC[C@]2(CCCN(C(=O)c3ccccc3)C2)O1	·	-9	·	·	·	20	·	·	·	·	·
CCN1C(=NCCOC)N[C@@H](CCc2ccccc2)[C@H](C(=O)OC)[C@H]1C	-1	-24	5	13	10	10	·	·	·	·	·
CCOc1ccc(NS(=O)(=O)c2ccc3c(c2)N(C(C)=O)CC3)cc1	-10	-5	12	-16	19	2	·	·	·	·	·
COc1ccc(NS(=O)(=O)c2ccc(N3CCOCC3)c(N)c2)cc1	3	24	16	26	62*	48*	61*	26*	28*	-9	33
CN(CCO)c1cccc2c1S(=O)(=O)N(Cc1cn(Cc3ccc(F)cc3)nn1)Cc1ccccc1O2	·	-7	·	·	·	0	·	·	·	·	·
Cc1ccc(CNC(=O)CN(c2ccc(C)cc2)S(=O)(=O)c2c(C)nn(C)c2C)cc1	11	-2	-18	0	11	-12	·	·	·	·	·
O=C(NCCc1cccc(F)c1)c1cc2ccccn2n1	·	-55	·	·	·	-26	·	·	·	·	·
O=C(OCCN1CCN(C2CN(Cc3cn(Cc4ccc([N+](=O)[O-])cc4)nn3)S(=O)(=O)C2)CC1)c1cc2ccccc2o1 (stereo not drawn)	·	6	·	·	·	1	·	·	·	·	·
CN1CCN(Cc2cccc(Oc3ccccc3)c2)CC1	5	10	17	-10	6	8	·	·	·	·	·
SMILES	SRC1 inh	NCOA2 inhibitor	SRC3 inh	NR5A2 inv ag	Gli-Sufu block	NR2F2 inh	Gli antag conf	SufuKO cytotox	Wnt3a cs	Gal4-VP16 ctr	COUP-TFII conf
CCn1cc(CN(C)S(=O)(=O)c2ccc3ccccc3c2)c(C)n1	-1	-4	30	45	53	51*	50*	22	28*	2	51*
Cc1ccc(-c2cc3cccc[n+]3cc2-c2ccc(C)cc2)cc1	51	1	55	84*	86*	66*	89*	27*	48*	8	54*
Cc1ccc(C2CC(C(F)(F)F)n3nc(C(=O)NCc4c(C)nn(C)c4C)c(Cl)c3N2)cc1 (stereo not drawn)	26	21	33	23	54	45*	54*	32*	11	0	23
O=C(NCC(c1ccco1)N1CCCC1)c1ccc(Cl)c(S(=O)(=O)N2CCc3ccccc32)c1 (stereo not drawn)	21	25	30	16	67*	66*	59*	34*	28*	7	50*
COc1ccc(CN2C(=O)C(C)N(C(=O)c3c(F)cccc3F)c3ccccc32)cc1 (stereo not drawn)	16	17	11	25	5	18	·	·	·	·	·
Cc1nc2c(-c3ccc(Cl)cc3)cnn2c(N)c1-c1ccc(F)cc1	49	42	50	29	63*	52*	81*	18	84*	1	68*
Cc1ccc(S(=O)(=O)N2CCC(=O)N(CCOCc3ccc(C(F)(F)F)cc3)CC2)cc1	11	14	11	18	52	51*	30	13	-29	0	38*
